# Results filed as inconclusive are left out. Where a call stands in place of a potency, no number is given. The source made the active and inactive calls. Calls come from the whole dose curve; as a rule, active = well fitted inhibition curve with a large enough effect in the repeat runs; inconclusive = weak or mixed curves; inactive = no such curve, though single readings can be large or run the other way.
# Biological target: Cytochrome P450 2C19 (Homo sapiens) (UniProt P33261)
# Experiment: Cytochrome P450 Family 2 Subfamily C Member 19 (CYP2C19) small molecule antagonists: luciferase reporter qHTS assay (AID 1671197); note: nearly all actives have a fitted effect of over 65% in size
# Settings: P450-Glo CYP2C19 enzyme, luciferin luminescence, 1 h; series mostly up to 115 µM
# Source text: National Center for Advancing Translational Sciences [NCATS]
# U.S. Environmental Protection Agency [EPA]
# National Institutes of Environmental Health Sciences [NIEHS]
# National Toxicology Program [NTP]
# U.S. Food and Drug Administration [FDA]
# Cytochrome P450 (CYP) enzymes are membrane-bound hemeproteins that play a key role in metabolism of drugs and xenobiotics. Evaluation of the effect of chemicals on CYP isozymes is useful to minimize the adverse drug reactions and toxicities in drug development process. Tox21 chemicals were tested for their effect on CYP enzyme activities by using P450-Glo (TM) screening systems (Promega Corporation, Madison, WI). These systems provide a luminescent method containing proluciferin substrates and are converted to luciferin products by CYP isozymes. The luciferin products formed are detected with a luciferin detection reagent, and the amount of light produced is proportional to CYP activity. P450-Glo (TM) CYP2C19 screening system (Catalog. No. V9880) was used to detect the compounds that interfere in CYP2C19 activity. The positive control compound used for CYP2C19 assay is ketoconazole (Sigma-Aldrich, St. Louis, MO).
# Tox21 Assay Protocol Summary:
# Two ul of enzyme-substrate mix was dispensed into medium binding white/solid 1536-well plates (Greiner Bio-One North America Inc., Monroe, NC) using a BioRaptr Flying Reagent Dispenser (FRD, Beckman Coulter, Brea, CA). Compounds dissolved in DMSO and positive control (ketoconazole) were transferred to the assay plates at 23 nl using a Pintool station (Wako, San Diego, CA). The assay plates were incubated at room temperature for 10 min. Then 2 ul of NADPH regeneration solution was added to each well of the assay plates using an FRD and incubated at 37C for 1 h. The reaction was stopped by adding 4 ul of detection reagent using an FRD and after 20 min incubation at room temperature the luminescence signal was measured using a ViewLux plate reader (Perkin Elmer, Shelton, CT). Data were expressed as relative luminescence units.
# Potency is the fitted concentration of half-maximal effect.
# Sequence of Cytochrome P450 2C19 (Homo sapiens) (P33261 whole entry, looked up): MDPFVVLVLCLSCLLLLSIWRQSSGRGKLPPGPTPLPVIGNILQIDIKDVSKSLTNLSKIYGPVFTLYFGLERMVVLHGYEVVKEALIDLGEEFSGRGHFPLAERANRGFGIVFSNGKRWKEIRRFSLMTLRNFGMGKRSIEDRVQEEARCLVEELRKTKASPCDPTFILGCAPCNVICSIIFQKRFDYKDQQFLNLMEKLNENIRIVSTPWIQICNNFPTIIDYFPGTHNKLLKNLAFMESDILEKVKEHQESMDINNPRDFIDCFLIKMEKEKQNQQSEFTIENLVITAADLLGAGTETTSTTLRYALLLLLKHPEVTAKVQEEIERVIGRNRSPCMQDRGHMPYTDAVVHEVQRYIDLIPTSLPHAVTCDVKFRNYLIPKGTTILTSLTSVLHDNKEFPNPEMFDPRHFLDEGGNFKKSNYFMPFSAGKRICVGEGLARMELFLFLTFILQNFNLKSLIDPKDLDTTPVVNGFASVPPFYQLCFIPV
row,Compound,Potency
1,Cc1nc(-c2ccc(OCC(C)C)c(C#N)c2)sc1C(=O)O,inactive
2,N#CCc1ccccc1[N+](=O)[O-],inactive
3,CC(=O)OC(C)(C)C,inactive
4,CCCC(C)C(=O)O (stereo not given),34.2 µM (active)
5,NC(=O)c1ncn([C@@H]2O[C@H](CO)[C@@H](O)[C@H]2O)c1O,inactive
6,CC(C)c1cccc(C(C)C)c1N,inactive
7,c1cc(CN2CCCCC2)cc(OCCCNc2nc3ccccc3s2)c1,inactive
8,CNC(=O)c1c(I)c(NC(=O)CCCCC(=O)Nc2c(I)c(C(=O)O)c(I)c(C(=O)NC)c2I)c(I)c(C(=O)O)c1I,inactive
9,CN1[C@@H]2CC[C@H]1CC(NC(=O)n1c(=O)[nH]c3ccccc31)C2 (stereo not given in full),inactive
10,C=C[Si](OC)(OC)OC,inactive
11,C#CC(O)CCCCC (stereo not given),80.3 µM (active)
12,COC(=O)CCCC(=O)O,inactive
13,CC(C)c1ccc2oc3nc(N)c(C(=O)O)cc3c(=O)c2c1,15.5 µM (active)
14,COc1ccc(N=[N+]([O-])c2ccc(OC)cc2)cc1,19.8 µM (active)
15,CSc1ccc(C=O)cc1,inactive
16,CCCCN(CCO)CCO,inactive
17,CCCC(C)CO (stereo not given),inactive
18,OC[C@H]1O[C@@H]2O[C@H]3[C@H](O)[C@@H](O)[C@@H](O[C@H]4[C@H](O)[C@@H](O)[C@@H](O[C@H]5[C@H](O)[C@@H](O)[C@@H](O[C@H]6[C@H](O)[C@@H](O)[C@@H](O[C@H]7[C@H](O)[C@@H](O)[C@@H](O[C@H]8[C@H](O)[C@@H](O)[C@@H](O[C@H]9[C@H](O)[C@@H](O)[C@@H](O[C@H]1[C@H](O)[C@H]2O)O[C@@H]9CO)O[C@@H]8CO)O[C@@H]7CO)O[C@@H]6CO)O[C@@H]5CO)O[C@@H]4CO)O[C@@H]3CO,inactive
19,COc1cccc(OC)c1,inactive
20,Cc1c(C)n(CCN(C)C)c2ccc(C(=O)OCCN(C)C)cc12,inactive

row,Compound,Potency
1,C=CCSCC1Nc2cc(Cl)c(S(N)(=O)=O)cc2S(=O)(=O)N1 (stereo not given),inactive
2,CCN1CCCC1CNC(=O)c1cc(S(N)(=O)=O)ccc1OC (stereo not given),inactive
3,Nc1cc(N)cc(C(=O)O)c1,79.6 µM (active)
4,CCCCCC[C@@H](CCC)C(=O)O,inactive
5,CCCCCCCCCCCCCCCCCC(=O)OCCCCCCCCCCCCCC(C)C,inactive
6,CCC(=O)/C=C/c1ccc(OC)cc1,12.6 µM (active)
7,O=S(=O)(c1cccc2cnccc12)N1CCCNCC1,inactive
8,CC1(C)SC(C)(C)SC(C)(C)S1,inactive
9,CSc1nc(NC2CC2)nc(NC(C)(C)C)n1,20 µM (active)
10,O=C(O)c1ccc[n+]([O-])c1,inactive
11,O=C(O)/C=C/c1ccc(/C=C/C(=O)O)cc1,8.74 µM (active)
12,C=C(C)[C@@H]1CCC2=CC(=O)C[C@@H](C)[C@]2(C)C1,6.33 µM (active)
13,CC(C)COC(=O)c1ccccc1O,inactive
14,O=C(CCOCCOCCOCCOCCC(=O)Nc1c(I)cc(I)c(C(=O)O)c1I)Nc1c(I)cc(I)c(C(=O)O)c1I,inactive
15,CC(C)[N+](C)(C)CC(O)COc1cccc2ccccc12 (stereo not given),inactive
16,CC(=O)N[C@@H](CCC(N)=O)C(=O)O,inactive
17,CCO[Si](C)(OCC)OCC,inactive
18,O=C1OC(=O)c2cc([N+](=O)[O-])ccc21,inactive
19,CC(C)(O)c1ccccc1,68.1 µM (active)
20,CCC(=O)c1cccc(Cl)c1,inactive

# Reference: PubChem BioAssay (Tox21)
